This is a sample that favours compounds with a hit; in the whole collection about 1.7% have one here.
hERG WT inh – qHTS for Inhibitors of KCHN2 3.1: Wildtype qHTS; Voltage-gated inwardly rectifying potassium channel KCNH2 (Homo sapiens), Q12809; U2OS, BacMam KCNH2, thallium flux FluxOr; hits give low values; activity change, % at 1.84 µM; hit rate 0.37% among 340,000; AID 720551, 2013;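 active = maximum activity change below -70%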; note: % is set by controls: 0 for no effect and ±100 for the full control effect
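U2OS cells transduced with wild-type KCNH2 virus are loaded with FluxOr dye for 45 min, and thallium flux is measured in kinetic reads before and after stimulation buffer. Rate constants are normalized to DMSO controls.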
TRHR ag – qHTS for Small Molecule Agonists and Allosteric Enhancers of Human TRH Receptor: Primary Screen for Agonists. TRHR cells, calcium flux fluo-8, FDSS agonist mode. activation, % at 2 µM. hit rate 0.18% among 360,000. AID 493084, 2011; in the data active = activation above about 30%; note: 0% is about no effect
Target sequence (P34981 whole entry, looked up): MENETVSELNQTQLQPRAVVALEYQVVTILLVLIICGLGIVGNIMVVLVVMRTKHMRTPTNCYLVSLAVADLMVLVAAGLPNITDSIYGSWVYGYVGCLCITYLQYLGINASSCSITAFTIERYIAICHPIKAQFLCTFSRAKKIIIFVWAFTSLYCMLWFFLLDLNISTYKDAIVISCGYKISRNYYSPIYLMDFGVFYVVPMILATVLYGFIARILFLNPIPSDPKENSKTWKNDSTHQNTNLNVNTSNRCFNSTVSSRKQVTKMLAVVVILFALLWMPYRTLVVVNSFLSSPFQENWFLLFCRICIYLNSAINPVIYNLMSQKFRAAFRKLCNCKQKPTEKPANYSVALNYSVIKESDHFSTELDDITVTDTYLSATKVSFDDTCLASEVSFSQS
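Agonist-mode FDSS calcium read (Ex 480/Em 530, 1 s cycles) in 1536-well TRHR cells with fluo-8 dye, after 10-cycle baseline and 23 nL compound addition; TRH at EC20 (10 nM final) added afterwards for the enhancer phase.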
TRPML1 ag – qHTS for Agonists of the Human Mucolipin Transient Receptor Potential 1 (TRPML1); hit rate 0.12% among 410,000; AID 624414, 2012; Mucolipin-1 (Homo sapiens), Q9GZU1; TRPML1-expressing cells, Ca2+ dye fluorescence, FDSS; activation, % (no concentration beside the values); in the data active = activation above about 50%; note: 0% is about no effect
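TRPML1-DL cells, Tet-induced overnight (~16 h, 37 degrees C), loaded 45-90 min at room temperature with Ca8 no-wash calcium dye plus quencher. FDSS fluorescence: 10 s baseline, compound pin-transfer, 110 s agonist read, then EC80 54-4 (4uM final) and 110 s antagonist read.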
KCNH2 3.1 block – qHTS for Inhibitors of KCHN2 3.1: Mutant qHTS; Potassium voltage-gated channel subfamily H member 2, brain isoform KCNH2 3.1 (human); U2OS KCNH2 3.1, thallium flux FluxOr; hits give low values; activity change, % (tested at about 1.8 µM); hit rate 0.95% among 340,000;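 active = maximum activity change below -70%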;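 note: thallium influx rate constant from kinetic fluorescence after stimulation buffer; % is set by controls: 0 for no effect and ±100 for the full control effect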
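Thallium flux read-out: FluxOr dye with Red40 quencher in HBSS/HEPES, 45 min at RT. Rate constants from kinetic reads were normalized to positive and negative DMSO controls. Cells: U2OS virally expressing the 3.1 isoform.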
TRHR enhancer – qHTS for Small Molecule Agonists and Allosteric Enhancers of Human TRH Receptor: Primary Screen for Enhancers; TRHR cells, fluo-8 calcium fluorescence, EC20 TRH enhancement; enhancement, % at 2 µM; hit rate 0.66% among 360,000; AID 493056, 2011; in the data active = enhancement above about 30%; note: 0% is about no effect
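Enhancer read-out: after compound pinning and an initial kinetic agonist-mode read, an EC20 of TRH (10 nM final) was injected and fluo-8 calcium signal (Ex 480/Em 530) followed at 1 s/cycle for 100 cycles in TRHR-expressing cells.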
TRPML1 inh – qHTS for Inhibitors of the Human Mucolipin Transient Receptor Potential 1 (TRPML1). Mucolipin-1 (Homo sapiens), Q9GZU1. TRPML1-inducible cells, Ca2+ dye fluorescence, FDSS; hits give low values; inhibition of EC80 agonist-evoked calcium signal. activity change, negative = inhibition, % (test concentration not listed). hit rate 0.02% among 390,000; in the data active = activity change below about -50%;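 note: stimulus is agonist 54-4 at its EC80 concentration; % is set by controls: 0 for no effect and ±100 for the full control effect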
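TRPML1-DL cells, Tet-induced overnight (~16 h, 37 °C) at 1,500 cells/well, were loaded with Ca8 no-wash dye plus quencher for 45-90 min at room temperature. Compounds were pinned during FDSS kinetic reading; agonist 54-4 at EC80 (4 uM final) then added.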
Numbers without * were called inactive; ! = not active in a repeat.

What do the screens show for `COc1ccc(OCc2nc(C#N)c(NCc3ccccc3Cl)o2)cc1`?
TRHR ag: -0.9; TRPML1 ag: 1.9; TRHR enhancer: 40.9*; TRPML1 inh: 7.7

How did CCCCn1c(N)c(N(CC)C(=O)CCNC(=O)NC23CC4CC(CC(C4)C2)C3)c(=O)[nH]c1=O do in these assays?
hERG WT inh: -3.3; TRHR ag: 0.3; TRPML1 ag: -0.3; KCNH2 3.1 block: -71.4*; TRHR enhancer: -4.2; TRPML1 inh: -0.4

What do the screens show for `S=c1[nH]nc(-c2cccnc2)n1/N=C/c1ccc(Br)s1`?
hERG WT inh: -19.1; TRHR ag: 1.2; TRPML1 ag: -1.1; KCNH2 3.1 block: -99.5*; TRHR enhancer: -0.3; TRPML1 inh: 3.1

Results for CCCn1nc(C(=O)Nc2ccc3c(c2)OCCO3)c2ccccc2c1=O ?
hERG WT inh: -18.3; TRHR ag: -0.2; TRPML1 ag: 1.2; KCNH2 3.1 block: -3.4; TRHR enhancer: -4.6; TRPML1 inh: 7.5

How did COC(=O)CCC(=O)OC1(C)C(=O)C=C2C=C(C3CC3)N(CCCOC(C)C)C=C2C1=O (centres undefined) do in these assays?
hERG WT inh: -11.7; TRHR ag: 0.9; TRPML1 ag: -0.3; KCNH2 3.1 block: -86.0*; TRHR enhancer: -1.0; TRPML1 inh: -10.7

What do the screens show for `CCNC(=O)C1CCCN(C(=O)c2ccccc2OC(F)(F)F)CC1` (centres undefined)?
TRPML1 ag: 0.1; TRPML1 inh: -5.1

Results for O=C(NCC(=O)N1CCCCC1)c1sc2ccccc2c1Cl ?
hERG WT inh: 3.2; TRHR ag: 0.1; TRPML1 ag: 0.0; KCNH2 3.1 block: 24.4; TRHR enhancer: 5.6; TRPML1 inh: -3.9

How did COC(=O)c1ccc(OCC(O)CN2CCN(C(=O)c3ccco3)CC2)c(OC)c1 (centres undefined) do in these assays?
hERG WT inh: 2.4; TRHR ag: -0.1; TRPML1 ag: -0.1; KCNH2 3.1 block: -85.5*; TRHR enhancer: 2.2; TRPML1 inh: 2.6

What do the screens show for `O=C(Cn1c(Cn2c(-c3cnccn3)nc3ccccc32)nc2ccccc21)c1ccc(OC(F)(F)F)cc1`?
TRPML1 ag: 1.7

How did Cc1ccc(Sc2cc(C)nc(-c3ccccn3)n2)cc1 do in these assays?
hERG WT inh: 1.0; TRHR ag: -0.2; TRPML1 ag: 1.2; KCNH2 3.1 block: -5.5; TRHR enhancer: 32.3*; TRPML1 inh: -6.8

How did O=C1Nc2cc(Cl)c(Cl)cc2N(O)N1c1ccc(Cl)c(Cl)c1 do in these assays?
hERG WT inh: -19.2; TRHR ag: 0.2; TRPML1 ag: 0.3; KCNH2 3.1 block: -106.8*; TRHR enhancer: 6.3; TRPML1 inh: 2.2

What do the screens show for `COc1ccc(NC(=O)c2c(C(=O)Nc3ccccc3)sc3nc(C)cc(=O)n23)cc1`?
TRHR ag: 0.0; TRPML1 ag: -0.4; TRHR enhancer: 6.9; TRPML1 inh: -20.0

What do the screens show for `CC1=CC(C)(C)N2C(=O)C3(C(C#N)=C(N)Oc4cc(O)ccc43)c3cccc1c32` (centres undefined)?
hERG WT inh: -7.7; TRHR ag: -0.4; TRPML1 ag: 1.6; KCNH2 3.1 block: -7.6; TRHR enhancer: 32.1*; TRPML1 inh: 33.6

What do the screens show for `CCc1ccc(C(=O)COC(=O)c2cc([N+](=O)[O-])ccc2N2CCOCC2)cc1`?
hERG WT inh: 3.3; TRHR ag: 0.1; TRPML1 ag: 1.0; KCNH2 3.1 block: -11.9; TRHR enhancer: -4.4; TRPML1 inh: 50.8

What do the screens show for `CC(=O)Nc1ccc(/C=N/N2C(=O)NC(C)(c3ccc(OC(F)F)cc3)C2=O)cc1` (centres undefined)?
hERG WT inh: 3.2; TRHR ag: 7.5; TRPML1 ag: 50.0*; KCNH2 3.1 block: 6.6; TRHR enhancer: -8.1; TRPML1 inh: -3.0

Results for Cc1cccc(CN2CCC(CNC(=O)Nc3ccccc3F)CC2)c1 ?
hERG WT inh: 49.4; TRPML1 ag: 1.2; KCNH2 3.1 block: -4.2; TRPML1 inh: 14.1

How did O=C(CN1CCN(C/C=C/c2ccccc2)CC1)NCc1ccc(Cl)cc1 do in these assays?
hERG WT inh: inconclusive; TRHR ag: 0.4; KCNH2 3.1 block: -123.6*; TRHR enhancer: 7.3

How did COc1ccc(-c2cc(C(=O)N3CCN(C(=O)c4ccccc4F)CC3)[nH]n2)cc1 do in these assays?
hERG WT inh: 3.5; TRHR ag: -0.6; TRPML1 ag: 0.3; KCNH2 3.1 block: -13.1; TRHR enhancer: 1.5; TRPML1 inh: -11.3

Results for Oc1c(Cl)cc(Cl)cc1/C=N/Nc1ncc(Br)cn1 ?
hERG WT inh: -9.5; TRHR ag: 0.7; TRPML1 ag: 0.6; KCNH2 3.1 block: 0.8; TRHR enhancer: -4.0; TRPML1 inh: -27.6

How did CC1=C(C(=O)N(C(C)C)C(C)C)CC(CC(=O)NCCN2CCOCC2)C(=O)N1CCC1=CCCCC1 (centres undefined) do in these assays?
TRPML1 ag: -0.4; TRPML1 inh: 6.1

Results for COc1ccc(-c2c(C)nn3c(-c4ccccc4)cc(C)nc23)cc1OC ?
TRHR ag: 1.0; TRPML1 ag: -0.6; TRHR enhancer: 35.8*; TRPML1 inh: 19.9

How did Cc1ccc(NC(=O)COC(=O)COc2cccc3c2OC(C)(C)C3)c(C)c1 do in these assays?
hERG WT inh: -1.1; TRHR ag: -0.1; TRPML1 ag: 1.7; KCNH2 3.1 block: 7.3; TRHR enhancer: 0.2; TRPML1 inh: -5.0

Results for COc1ccccc1N1CCN(C(=O)c2cnn(-c3cccc(Cl)c3)c2C2CCN(C(=O)OC(C)(C)C)CC2)CC1 ?
TRHR ag: 0.2; TRPML1 ag: 67.2*; TRHR enhancer: -2.6; TRPML1 inh: -11.9

Results for COc1ccc(NC(=O)C(C)N(c2ccccc2)S(C)(=O)=O)cc1 (centres undefined) ?
TRHR ag: -1.0; TRPML1 ag: -0.7; TRHR enhancer: 5.3; TRPML1 inh: 6.7

Results for COCCNC(=O)/C(C#N)=C/c1c(N2CCN(C)CC2)nc2ccccn2c1=O ?
hERG WT inh: 4.9; TRHR ag: 0.9; TRPML1 ag: 0.1; KCNH2 3.1 block: 0.3; TRHR enhancer: 4.2; TRPML1 inh: 4.9

Screens deposited in PubChem by National Center for Advancing Translational Sciences (NCATS).
